Among the test systems are RPMI-8226 leukemia; OVCAR-8 ovarian; OVCAR-5 ovarian; OVCAR-4 ovarian; SK-OV-3 ovarian; IGROV1 ovarian; OVCAR-3 ovarian; HS 578T breast; NCI/ADR-RES ovarian; T-47D breast.
Holding throughout (assay): NCI-60 one-dose screen, 48 h (100 = growth as untreated, 0 = no growth, -100 = all killed)
Common to all, as to settings: 10 µM

The structures appear in SMILES notation. The panel holds about 83,000 compounds, 20% with a hit somewhere; the sample as a whole holds those more often.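 Single-dose data. Exposure time 48 hours. Values below 10 considered active.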 Values without a mark were called inactive. The source made the active and inactive calls.

`CCOC(=O)N1C/C(=C/c2ccc(OC)cc2)C(=O)/C(=C/c2ccc(OC)cc2)C1`: the growth with RPMI-8226 leukemia was -14.8% (active); with OVCAR-8 ovarian it was 19.6%; in the assay on OVCAR-5 ovarian, 95%; in the assay with OVCAR-4 ovarian, 58%; with SK-OV-3 ovarian, 26.9%; in the assay with IGROV1 ovarian it was 17.2%. Further, the growth was 0.817% (active) in the assay on OVCAR-3 ovarian, -15.8% (active) in the assay with HS 578T breast, 21.7% in the assay on NCI/ADR-RES ovarian and 43.7% in the assay on T-47D breast.
As to `COc1cc(NC(=O)c2sc3nc4c(cc3c2N)C(O)CCC4)cc(OC)c1` (stereo not given), the growth in the assay with RPMI-8226 leukemia was 88.2%; with OVCAR-8 ovarian, 97.5%; in the assay on OVCAR-5 ovarian it was 100%; with OVCAR-4 ovarian it was 96.6%; with SK-OV-3 ovarian, 97.4%; in the assay with IGROV1 ovarian it was 85.7%. For the same compound, the growth in the assay with OVCAR-3 ovarian is 95.3%; with HS 578T breast, 106%; in the assay on NCI/ADR-RES ovarian, 87.3%; in the assay with T-47D breast, 90.8%.
Regarding `COc1ccc(Nc2cc(C)nc(NCCCNc3ccnc4cc(Cl)ccc34)n2)cc1`, the growth is -58.8% (active) with RPMI-8226 leukemia; -8.6% (active) in the assay with OVCAR-8 ovarian; 18.3% in the assay with OVCAR-5 ovarian; 4% (active) in the assay on OVCAR-4 ovarian; -25.3% (active) with SK-OV-3 ovarian; 29.7% with IGROV1 ovarian. In addition, the growth is -82.1% (active) in the assay with OVCAR-3 ovarian, -53.9% (active) in the assay with HS 578T breast, 29% in the assay on NCI/ADR-RES ovarian and -94.7% (active) in the assay with T-47D breast.
Consider `Cc1nc2oc3ccccc3c(=O)c2cc1C(=O)NCc1ccccc1`, for which the growth with RPMI-8226 leukemia was 80.4%; in the assay on OVCAR-8 ovarian, 90.4%; in the assay with OVCAR-5 ovarian, 81.8%; with OVCAR-4 ovarian it was 67.9%; with SK-OV-3 ovarian it was 110%; in the assay on IGROV1 ovarian, 102%. The growth was 93.3% with OVCAR-3 ovarian, 105% in the assay with HS 578T breast, 55.4% with NCI/ADR-RES ovarian and 53.9% in the assay on T-47D breast.
In the case of `CNc1ncc(-c2ccc(C(F)(F)F)cc2)c(NC2CCCCCC2)n1`, the growth with RPMI-8226 leukemia was 32.1%; in the assay on OVCAR-8 ovarian, 84.2%; with OVCAR-5 ovarian it was 88.8%; in the assay with OVCAR-4 ovarian, 70.1%; in the assay with SK-OV-3 ovarian it was 83%; in the assay with IGROV1 ovarian, 63.9%. For the same compound, the growth in the assay on OVCAR-3 ovarian is 78.2%; in the assay with HS 578T breast it was 99.6%; in the assay with NCI/ADR-RES ovarian it was 65.2%; in the assay on T-47D breast, 45.8%.
Regarding `N#Cc1ncc(-c2ccc(C(F)(F)F)cc2)c(NCc2cc(C(F)(F)F)cc(C(F)(F)F)c2)n1`, the growth was -19.6% (active) in the assay on RPMI-8226 leukemia; 30.6% in the assay with OVCAR-8 ovarian; 57.3% in the assay with OVCAR-5 ovarian; 21% in the assay on OVCAR-4 ovarian; 62.6% in the assay on SK-OV-3 ovarian; 40.6% with IGROV1 ovarian. Besides, the growth with OVCAR-3 ovarian was 11.4%; in the assay with HS 578T breast, 36%; with NCI/ADR-RES ovarian it was 25.5%; with T-47D breast, 9.88% (active).
With `O=C1NC(=O)c2ncccc21`, the growth in the assay with RPMI-8226 leukemia was 99.3%; in the assay on OVCAR-8 ovarian, 100%; in the assay on OVCAR-5 ovarian, 107%; with OVCAR-4 ovarian it was 113%; in the assay on SK-OV-3 ovarian, 101%; with IGROV1 ovarian it was 107%. In addition, the growth in the assay with OVCAR-3 ovarian is 113%; in the assay with HS 578T breast, 124%; in the assay on NCI/ADR-RES ovarian, 106%; with T-47D breast, 102%.
In the case of `Nc1c(C(=O)Nc2cccc(Br)c2)sc2nc3c(cc12)C(O)CCC3` (stereo not given), the growth with RPMI-8226 leukemia was 14.7%; in the assay with OVCAR-8 ovarian, 30.6%; with OVCAR-5 ovarian, 60.4%; in the assay on OVCAR-4 ovarian, 65.8%; in the assay on SK-OV-3 ovarian it was 21.8%; with IGROV1 ovarian, 27.9%. Further, the growth is -18.2% (active) in the assay on OVCAR-3 ovarian, 28.3% in the assay with HS 578T breast, 24.5% in the assay on NCI/ADR-RES ovarian and 47.4% with T-47D breast.
With `O=C(Nc1cccc(Br)c1)c1cc(=O)[nH]c2ccccc12`, the growth in the assay on RPMI-8226 leukemia is 80.2%; with OVCAR-8 ovarian it was 92.9%; with OVCAR-5 ovarian it was 90.8%; in the assay on OVCAR-4 ovarian, 97.6%; in the assay with SK-OV-3 ovarian it was 97.7%; in the assay on IGROV1 ovarian it was 17.9%. Also, the growth in the assay on OVCAR-3 ovarian is 92.4%; with HS 578T breast, 105%; in the assay with NCI/ADR-RES ovarian, 88.6%; with T-47D breast, 92.1%.
With `COc1ccc(-c2nc3ccccn3c2-c2nnc(-c3cc(OC)c(OC)c(OC)c3)o2)cc1`, the growth is 75.1% in the assay on RPMI-8226 leukemia; 35.5% in the assay on OVCAR-8 ovarian; 82.7% in the assay with OVCAR-5 ovarian; 64.8% with OVCAR-4 ovarian; 44.3% with SK-OV-3 ovarian; 87% in the assay on IGROV1 ovarian. In addition, the growth with OVCAR-3 ovarian is 40.4%; with HS 578T breast it was 82.2%; in the assay with NCI/ADR-RES ovarian, 63.7%; in the assay with T-47D breast it was 48%.
Turning to `CCCCCCCCCCCC[n+]1ccc(C(N)=O)cc1`, the growth in the assay with RPMI-8226 leukemia was -6.05% (active); in the assay with OVCAR-8 ovarian it was 16.1%; in the assay with OVCAR-5 ovarian it was 20.5%; in the assay on OVCAR-4 ovarian, 48.8%; in the assay with SK-OV-3 ovarian it was 45.5%; in the assay on IGROV1 ovarian, -18.7% (active). For the same compound, the growth was 23.2% in the assay with OVCAR-3 ovarian, 31.3% with HS 578T breast, 103% in the assay on NCI/ADR-RES ovarian and 38.8% in the assay on T-47D breast.
On to `COc1ccc(-c2nsc3c2NC(=O)CC3c2ccc(F)cc2)cc1` (stereo not given), for which the growth is 39.6% in the assay with RPMI-8226 leukemia; 46.1% with OVCAR-8 ovarian; 40.3% with OVCAR-5 ovarian; 90.8% in the assay with OVCAR-4 ovarian; 35.2% in the assay with SK-OV-3 ovarian; 56.2% with IGROV1 ovarian. For the same compound, the growth in the assay with OVCAR-3 ovarian is 23.9%; with HS 578T breast it was 66.6%; with NCI/ADR-RES ovarian it was 5.04% (active); in the assay on T-47D breast, 22.2%.
Take `CC(=O)CSC(C)=O`: the growth in the assay on RPMI-8226 leukemia is 93.2%; with OVCAR-8 ovarian, 108%; in the assay with OVCAR-5 ovarian, 106%; with OVCAR-4 ovarian, 98%; in the assay on SK-OV-3 ovarian, 110%; with IGROV1 ovarian it was 99.2%. For the same compound, the growth in the assay on OVCAR-3 ovarian is 115%; in the assay on HS 578T breast, 101%; in the assay with NCI/ADR-RES ovarian, 111%; in the assay with T-47D breast, 103%.
On to `COc1cc(/C=C2\Oc3cc(OCC(=O)c4ccccc4)ccc3C2=O)cc(OC)c1OC`, for which the growth is 107% in the assay with RPMI-8226 leukemia; 109% with OVCAR-8 ovarian; 136% in the assay on OVCAR-5 ovarian; 109% in the assay with OVCAR-4 ovarian; 120% with SK-OV-3 ovarian; 55.1% with IGROV1 ovarian. Besides, the growth in the assay with OVCAR-3 ovarian was 110%; with HS 578T breast, 107%; in the assay with NCI/ADR-RES ovarian, 97.2%; in the assay on T-47D breast it was 73.6%.
